The sample as a whole holds a higher share of hits than the screen did.
FECH block: human FECH heme synthesis enzyme inhibition. P22830. purified FECH, Ni-mesoporphyrin absorbance 550 nm. calls only at 10 µM (by protocol). hit rate 3.3% among 20,000. AID 1671448;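 active means enzyme reaction rate more than 3 SD below the solvent-only control wells on the same plate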;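 further: lower slope than DMSO wells means FECH inhibition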
The depositor's hits bear a star.

Screening c1ccc2[nH]c(C3NCCc4[nH]cnc43)nc2c1 (centres undefined) returned FECH block active.
`COc1cccc([C@@H]2CCN(CCC(C)(C)C)C[C@H]2O)c1` gave FECH block inactive.
Cc1ccc(CN2CCCN(Cc3ccc(Cl)cc3)S2(=O)=O)cc1 was read as FECH block active.
Screening CCOC(=O)c1ccc(N2C[C@@H]3CNC[C@]3(C(=O)O)C2)nc1 returned FECH block inactive.
O=c1cc(CN2C[C@@H]3[C@H](C2)[C@H]2CC[C@@H]3O2)[nH]c(=O)[nH]1 was read as FECH block inactive.
`Cc1ccccc1CN1CCCN(Cc2ccc(Cl)cc2)S1(=O)=O` gave FECH block inactive.
c1cc(C2NCCc3[nH]cnc32)c2cc[nH]c2c1 (centres undefined) was read as FECH block inactive.
Screening O=C(CC1=CCCCC1)N1[C@H]2CCNC[C@@H]1CC2 returned FECH block inactive.
Cc1ccc(CN2CCCN(CC(N)=O)S2(=O)=O)cc1 was read as FECH block inactive.
For NC(=O)c1ccc(NC(=O)c2cccn(Cc3cccc(Cl)c3)c2=O)cc1 the results were FECH block inactive.
